Experiment [1] concerns the target Cytochrome P450 2C9 (Homo sapiens) (UniProt P11712). Description: Cytochrome P450 family 2 subfamily C member 9 (CYP2C9) small molecule antagonists: luciferase biochemical (cell-free) qHTS assay (AID 1645842; active means well fitted curve in the direction sought with a large enough effect in the repeat runs; an effect the other way counts as inactive or inconclusive; further: nearly all actives have a fitted effect of over 55% in size). The method, boiled down:
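Luminescence, after 20 min with luciferin detection reagent, reflected CYP2C9 turnover during a 1 h NADPH-driven reaction at 37C. Enzyme-substrate mix contained 0.4% bovine serum albumin and was preincubated with compound 10 min at room temperature.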

Experiment [2] can be described thus: Primary qHTS for inhibitors of nuclear receptor binding SET domain protein 2 (NSD2) in an isogenic RCH-ACV NSD2 p.E1099K mutant (9B) (AID 1645876). Further: nearly all actives have a fitted effect of over 70% in size.
A short description of experiment [3]: Primary qHTS for inhibitors of nuclear receptor binding SET domain protein 2 (NSD2) in an RCH-ACV wild type WT cells (2C) (AID 1645877). Further: nearly all actives have a fitted effect of over 70% in size.

Several values for one entry are separate records, joined by “and”; a condition that tells them apart may be missing. Equal entries are not always repeated. Inconclusive results are not listed. Values without a mark were called inactive. Activity calls are given as the source filed them. Unless noted, the call rests on the fitted dose curve; in most records, active means well fitted curve in the direction sought with a large enough effect; inconclusive means small, poorly fitted or top-dose-only effect, or another doubt; inactive means no such curve, though single readings can be large; an effect the other way counts as inactive or inconclusive.
Potency means the concentration at half of the fitted maximal effect.

Cytochrome P450 2C9 (Homo sapiens), sequence (P11712 whole entry, looked up): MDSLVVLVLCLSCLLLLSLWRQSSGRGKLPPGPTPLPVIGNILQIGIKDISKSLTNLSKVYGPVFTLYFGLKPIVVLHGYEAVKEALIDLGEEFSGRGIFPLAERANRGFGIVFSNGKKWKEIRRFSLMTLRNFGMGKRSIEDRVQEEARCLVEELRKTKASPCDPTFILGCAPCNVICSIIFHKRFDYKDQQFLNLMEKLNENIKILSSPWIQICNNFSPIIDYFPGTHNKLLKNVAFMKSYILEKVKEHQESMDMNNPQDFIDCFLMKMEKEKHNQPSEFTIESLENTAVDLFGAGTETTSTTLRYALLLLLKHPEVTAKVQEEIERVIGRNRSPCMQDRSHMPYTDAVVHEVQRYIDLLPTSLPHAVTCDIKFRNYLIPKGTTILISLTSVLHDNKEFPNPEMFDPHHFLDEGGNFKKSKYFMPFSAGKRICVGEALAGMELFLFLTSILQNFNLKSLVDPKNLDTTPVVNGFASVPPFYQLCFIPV

On to `COc1ccc(C(=O)Nc2c(Cl)cncc2Cl)cc1OC1CCCC1`, for which the Potency in experiment [1] was 6.74 µM (active). Besides, the Potency result in experiment [2] and in experiment [3] was “inactive” throughout.
`Oc1cccc(C2NC(=S)Nc3cccc(F)c32)c1` (configuration not stated): the values for the Potency in experiment [1], in experiment [2] and in experiment [3] were 15.1 µM (active), 3.65 µM (active) and 4.09 µM (active), respectively.
With `O=C(N[C@H]1CCC[C@H](CO)C1)C1CCN(c2nc3cc(Cl)c(-c4ccc(Cl)cc4)cc3o2)CC1`, the Potency entry in experiment [1] was “inactive”. The Potency in experiment [2] was 20.5 µM (active); in experiment [3] it was 16.3 µM (active).
The like results for `CCCN1CCC=C(c2cc(-c3ccc(C)cc3)no2)C1` were, in that order, “inactive”, “inactive” and “inactive”.
For the molecule `O=C1NC(=O)C(c2cnc3ccccn23)=C1c1cn2c3c(cc(F)cc13)CN(C(=O)N1CCCCC1)CC2`, the Potency in experiment [1] was 12 µM (active); in experiment [2], 5.2 nM (active) and 9.3 nM (active); in experiment [3] it was 5.2 nM (active) and 10.5 nM (active).
Turning to `O=C(NS(=O)(=O)c1ccc(Br)s1)c1ccc(Cl)cc1Cl`, the results for the Potency in experiment [1], in experiment [2] and in experiment [3] were 2.68 µM (active), 10.3 µM (active) and 9.16 µM (active), respectively.
The like results for `C#CCOc1ccc2c(c1)c(-c1ccc(C(C)C)cc1)nc(=O)n2C(C)C` were, in that order, 2.68 µM (active), 8.17 µM (active) and 11.5 µM (active).
In the case of `CCOC(=O)c1ccc(OCCC2CCN(c3ccc(C)nn3)CC2)cc1`, in experiment [1], the Potency was 19 µM (active). In addition, the Potency entry in experiment [2] and in experiment [3] was “inactive” in each case.
As to `Cc1c(NC(=O)OCC2COCCN2)cn2ncnc(Nc3ccc4c(cnn4Cc4cccc(F)c4)c3)c12` (configuration not stated), the Potency was 19 µM (active) in experiment [1]; 14.5 µM (active) and 18.6 µM (active) in experiment [2]; 16.3 µM (active) and 16.6 µM (active) in experiment [3].
Take `CC(C)CCNC(=O)c1ccc2c(c1)nc(Nc1n[nH]c3ccc(-c4ccccc4OC(F)(F)F)cc13)n2C1CCC(O)CC1` (configuration not stated): the Potency in experiment [1] is 9.52 µM (active); in experiment [2] it was 10.3 µM (active); in experiment [3], 14.5 µM (active).
In the case of `CCN1CCN(Cc2ccc(C(=O)Nc3ccc(C)c(Oc4ccc5c(c4)CC(=O)N5)c3)cc2C(F)(F)F)CC1`, the values for the Potency in experiment [1], in experiment [2] and in experiment [3] were 23.9 µM (active), 16.3 µM (active) and 16.3 µM (active), respectively.
On to `Cn1nc(-c2ccc(C(F)(F)F)cc2)nc2c(=O)n(C)c(=O)nc1-2`, for which, in experiment [1], the Potency entry is “inactive”. Moreover, the Potency in experiment [2] was 2.58 µM (active); in experiment [3] it was 2.3 µM (active).
As to `Cn1c(=O)c(F)c(Nc2ccc(I)cc2F)c2c(=O)n(CC(O)CO)cnc21` (configuration not stated), the Potency was 9.52 µM (active) in experiment [1], 23 µM (active) in experiment [2] and 23.1 µM (active) in experiment [3].
In the same order, the values of `COC(=O)c1ccc2c(c1)[nH]c1ncnc(NCCCN3CCCCC3)c12` are “inactive”, 16.3 µM (active) and 16.3 µM (active).
Turning to `CC(C)n1nc(C#Cc2ccccc2)c2c(N)ncnc21`, the values for the Potency in experiment [1], in experiment [2] and in experiment [3] were 0.601 µM (active), 1.83 µM (active) and 3.25 µM (active), respectively.
The like results for `O=C(NCCCn1ccnc1)c1cc(-c2ccco2)on1` were, in that order, 9.52 µM (active), 14.5 µM (active) and 10.3 µM (active).
As for `NCC1CCN(c2nccc(-c3ccc4ccccc4c3)n2)CC1`, the Potency in experiment [1] is 0.849 µM (active); in experiment [2], 1.86 µM (active); in experiment [3], 1.18 µM (active).
In the same order, the values of `COc1ccc(N2CCN(C(=O)c3cc4c(s3)-c3ccccc3S(=O)(=O)C4)CC2)cc1` are 10.7 µM (active), “inactive” and “inactive”.
For `CCOC(=O)c1cnc2ccc(-c3cncc(NS(=O)(=O)c4ccccc4)c3)cn12`, the Potency is 0.134 µM (active) in experiment [1], 0.29 µM (active) in experiment [2] and 0.258 µM (active) in experiment [3].
In the same order, the values of `O=C(Nc1ccc(CN2CCOCC2)cc1)c1ccc(-c2cccc(Cl)c2)o1` are 19 µM (active), 16.3 µM (active) and 11.5 µM (active).
The like results for `C[C@H]1[C@H](/C=C/c2ccc(-c3ccccc3C#N)cn2)[C@@H]2[C@@H](C)OC(=O)[C@@H]2C[C@@H]1C` were, in that order, “inactive”, 14.5 µM (active) and 10.3 µM (active).
As for `O=C(NCCCCN1CCN(c2cccc(Cl)c2Cl)CC1)c1cc2ccccc2s1`, the Potency in experiment [1] was 3.79 µM (active); in experiment [2] it was 20.5 µM (active); in experiment [3], 23 µM (active).
For the molecule `C[C@@H](Nc1ncnc2[nH]c(-c3ccc(O)cc3)cc12)c1ccccc1`, the Potency was 1.2 µM (active) in experiment [1]; 5.78 µM (active) and 11.8 µM (active) in experiment [2]; 5.78 µM (active) and 10.5 µM (active) in experiment [3].
With `C[C@@H](N[C@H]1CCCC[C@@H]1NC(=O)c1ccc(Cl)cc1)c1cccc2ccccc12`, the Potency in experiment [1] is 12 µM (active); in experiment [2] it was 14.5 µM (active); in experiment [3] it was 9.16 µM (active).
The like results for `O=S(=O)(Nc1ccccc1N1CCCCC1)c1ccc(Cl)s1` were, in that order, 5.35 µM (active), “inactive” and “inactive”.
`CCc1ccccc1OC[C@@H](O)CN[C@H]1CCCc2ccccc21`: the Potency entry in experiment [1] is “inactive”. The Potency is 16.3 µM (active) in experiment [2] and 10.3 µM (active) in experiment [3].
In the same order, the values of `Cc1ccc(F)cc1S(=O)(=O)N[C@@H]1CCN(Cc2ccc(OC(C)C)cc2)C1` are 6.01 µM (active), 16.3 µM (active) and 18.3 µM (active).
As to `Cc1cc(Nc2nc(-c3ccccc3)nc3ccccc23)n[nH]1`, the Potency is 10.7 µM (active) in experiment [1], 2.9 µM (active) in experiment [2] and 3.25 µM (active) in experiment [3].
As for `COc1ccccc1N1CCN(c2ncnc3n[nH]c(Br)c23)CC1`, the Potency in experiment [1] was 7.56 µM (active); in experiment [2] it was 23 µM (active); in experiment [3], 16.3 µM (active).

Source of the values: PubChem BioAssay (NCATS).
